Measured values taken from ChEMBL document CHEMBL4513216, “Probing the Open Global Health Chemical Diversity Library for Multistage-Active Starting Points for Next-Generation Antimalarials” (ACS Infect Dis, 2020).
Screen size: about 68,000 compounds; about 2,700 (4%) showed an effect of 50% or more. The sample as a whole holds a higher share of strong results than the screen did.

System: Plasmodium berghei
Assay: Screen against P. berghei liver stage (PbLuc), transformed with Luciferase, at 2uM
Type: functional, HepG2
Conditions: tested at 2 uM

Row | SMILES | INHIBITION [%]
1 | Cc1nonc1CN(C)c1nc(-c2ccco2)nc2c1CCN(C)CC2 | 38.91
2 | CCC1c2ccsc2CCN1Cc1cc2c(cc1OC)OCCO2 (stereo not drawn) | 10.03
3 | CCC[C@H]1CN(Cc2cc(C#N)n(C)c2C)C[C@@H]1N(C)C | 51.4
4 | COc1cc(N2CCC3(CC2)CC(N2CCN(C)CC2)CO3)ncn1 (stereo not drawn) | -39.89
5 | COCCCN1CC2(CCN(Cc3ncc[nH]3)CC2)CC1=O | 25.13
6 | CN(C)c1cc(C2CCCN(S(=O)(=O)c3cn(C)cn3)C2)ccn1 (stereo not drawn) | 36.15
7 | Cc1cccc(NC(=O)c2cccc(OCc3nnnn3C)c2)n1 | -85.14
8 | CCc1cc(N(C)Cc2[nH]nc3c2CCC3)nc(N2CCOCC2)n1 | 33.9
9 | CCCS(=O)(=O)NC(=O)c1cc(C)n(-c2ccccc2)n1 | -1.29
10 | O=C(c1ccc(-n2cccn2)cc1Cl)N1CCCC(O)(CO)C1 (stereo not drawn) | 21.36
11 | CCC(C)Oc1ccc(CNCCc2c[nH]cn2)cc1Cl (stereo not drawn) | 12.15
12 | CCCS(=O)(=O)N1CCC2(CC1)CCn1c(-c3cnn(C)c3)cnc12 | 18.05
13 | CN(Cc1ccc(Cl)s1)C(=O)c1cccc(OCC(N)=O)c1 | 26.14
14 | CCc1ccc(CC)c(NCc2cnc(N3CCOCC3)nc2)c1 | -64.63
15 | Cc1n[nH]c(C)c1C1CCCN1C(=O)c1coc(Br)c1 (stereo not drawn) | 28.43
16 | O=C(O)c1ccccc1-n1cnc(CN2CCCCCC2)c1 | 25.41
17 | Fc1cccc(-c2nnn3c2COC(CNc2ncccn2)C3)c1 (stereo not drawn) | 39.47
18 | COc1cc(CN2CCCCCC2c2cccs2)cc(OC)c1OC (stereo not drawn) | 11.24
19 | O=C(CCc1nccs1)N1CCN(c2ccccc2F)CC1 | 44.12
20 | CC(C)S(=O)(=O)N1CCCC(c2cccc(C(=O)O)c2)C1 (stereo not drawn) | 49.88
21 | O=C(c1cccs1)N1CCC(n2nc(-c3ccco3)ccc2=O)CC1 | 38.1
22 | Cc1ccc(C(=O)N2CCC3(CC2)CN(c2ccccn2)CCO3)cc1 | 56.71
23 | CC(C)C(=O)N1CCC(CNc2nc(C(C)C)nc3c2cnn3C)CC1 | 19.12
24 | O=C(Cc1cccc(F)c1)NCCNCc1cccc(O)c1 | 57.33
25 | Cn1c(CN2CCCCC2)nnc1C1CCN(c2nccc(N)n2)CC1 | 21.2
26 | CC(Sc1nnc(C2CC2)n1CC(N)=O)c1ccc(Cl)cc1 (stereo not drawn) | -87.32
27 | CN(C)C(=O)CO[C@@H]1CN(Cc2ccccc2)[C@@H]2CCCO[C@@H]21 | 52.66

Row | SMILES | INHIBITION [%]
28 | CCc1cnc(CN(C)C2CCN(CCc3cccs3)C2)o1 (stereo not drawn) | 66.97
29 | Cc1ccc2c(ccn2CCC(=O)O)c1 | -7.01
30 | Cc1cc(N2CCCC(O)(CN(C)C)CC2)nc(-c2ccccc2)n1 (stereo not drawn) | 1.06
31 | Cc1cc(C)n(C2CN(Cc3noc(C4CC4)n3)C2)n1 | -14.28
32 | CCCN1CCN(C(=O)Cc2cccnc2)[C@H]2CS(=O)(=O)C[C@H]21 | 23.19
33 | COC(=O)CC(c1ccc(OC)c(OC)c1OC)c1c(O)n[nH]c1C (stereo not drawn) | -8.07
34 | Cc1ccc([C@@]2(O)CC[C@@H]3CN(S(=O)(=O)C(C)C)C[C@@H]32)cc1 | 40.31
35 | CCOc1ccccc1CNC(=O)NCC(c1cnn(C)c1)N(C)C (stereo not drawn) | 71.95
36 | O=C(c1cccc2c1OCCO2)N1CCCCC1Cn1cccn1 (stereo not drawn) | -46.81
37 | O=C(N1CCCC1)N1CCN(c2ccc(Cl)nn2)C(=O)C1 | 11.51
38 | COCCN1C(=O)[C@@H]2CC[C@H]1CN(C(=O)COc1ccc(F)c(Cl)c1)C2 | 38.83
39 | NS(=O)(=O)N1CCc2ccc(NC(=O)Cc3ccc(F)cc3)cc21 | 1.22
40 | Fc1cccc(CN2CCC(c3cc4ncccc4cn3)CC2)c1F | -27.12
41 | CCC(CO)N(Cc1ccco1)C(=O)c1ccccc1NC (stereo not drawn) | 4.57
42 | NCCN1CCC(c2nnc(Cn3ccnc3)n2C2CC2)CC1 | 52.08
43 | CCNC(=O)C1CCN(Cc2csc(-c3ccc(C)o3)n2)CC1 | 50.12
44 | O=C(CSc1nnc[nH]1)NCc1sccc1Br | 32.1
45 | CC(C)c1nn(C)c(N(C)C)c1CNCc1cccnc1N(C)C | 39.54
46 | Cc1oc(C(C)C)cc1C(=O)N1CCN(c2cnn(C)c(=O)c2)CC1 | 86.36
47 | CCN(CC)S(=O)(=O)N(C)Cc1ccc2c(c1)OCCO2 | 8.06
48 | CN(Cc1ccncc1)C1COC2(CCN(Cc3cccs3)CC2)C1 (stereo not drawn) | -3.11
49 | CCOc1ccc(CN2C(=O)CC3(CCCC3)C2=O)nc1 | -32.8
50 | Cc1cc(-c2nc(-c3cccc(CN4CCOCC4)c3)no2)no1 | 53.19
51 | COc1ccc(C2SCC(=O)Nc3n[nH]cc32)c(OC)c1OC (stereo not drawn) | 2.66
52 | Cc1ccc(N2CC[C@@H]3O[C@@H](COCc4cccnc4)CC[C@@H]32)nn1 | -64.19
53 | COc1cc(N2C[C@@H](C)[C@](O)(C3CC3)C2)nc(N)n1 | 56.12
